Several values for one entry are separate records, joined by “and”; a condition that tells them apart may be missing. Identical values can stand only once. Hit rate of the full screen: of about 5,500 compounds, about 2,000 (36%) were called active. Another 18% or so got no clear call; they are omitted. No stated cut-off is given here; in the data, active means normalized growth mostly below about 0.91 (no sharp cut-off); inconclusive means no clear call, values can overlap the other calls; inactive means mostly above about 0.92. Some of the results follow.
Test: chemical genetic growth profiling, strain panel (AID 1159580);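 further: tested at 20 µM; growth read once vehicle control cultures reached saturation at 30 °C; 1 = growth at the plate median or of vehicle wells; lower values mean less growth of the strain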
Conditions: S. cerevisiae deletion strains, growth OD

Measured: normalized growth

Cn1c(=O)c2c(ncn2CC(O)CO)n(C)c1=O (configuration not stated)
inactive: locus YAL013W, strain DEP1, active compounds read low 1.01 | locus YAL021C, strain ccr4, active compounds read low 0.97 | locus YAL026C, strain drs2, active compounds read low 0.967 | locus YAL030W, strain snc1, active compounds read low 0.989 | locus YBL061C, strain skt5, active compounds read low 0.992 | locus YBR009C, strain hhf1, active compounds read low 0.982 | locus YBR021W, strain FUR4, active compounds read low 1.03 | locus YBR023C, strain chs3, active compounds read low 1 | locus YBR171W, strain sec66, active compounds read low 0.978 | locus YBR229C, strain ROT2, active compounds read low 1.01 | locus YBR231C, strain swc5, active compounds read low 1 | locus YBR279W, strain paf1, active compounds read low 0.972 | locus YCL011C, strain gbp2, active compounds read low 0.99 | locus YCL016C, strain dcc1, active compounds read low 1.01 | locus YCL029C, strain bik1, active compounds read low 0.96 | locus YCL061C, strain MRC1, active compounds read low 1 | locus YCL069W, strain vba3, active compounds read low 0.953 | locus YCR088W, strain abp1, active compounds read low 0.989 | locus YDL005C, strain med2, active compounds read low 0.972 | locus YDL035C, strain GPR1, active compounds read low 1.05 | locus YDL040C, strain nat1, active compounds read low 0.986 | locus YDL074C, strain BRE1, active compounds read low 1.02 | locus YDL101C, strain DUN1, active compounds read low 0.995 | locus YDL185W, strain tfp1, active compounds read low 0.954 | locus YDL192W, strain arf1, active compounds read low 0.972 | locus YDR001C, strain nth1, active compounds read low 0.97 | locus YDR069C, strain doa4, active compounds read low 0.958 | locus YDR101C, strain arx1, active compounds read low 1.01 | locus YDR137W, strain rgp1, active compounds read low 0.986 | locus YDR159W, strain sac3, active compounds read low 0.942 | locus YDR162C, strain NBP2, active compounds read low 1.02 | locus YDR195W, strain ref2 0.951 | locus YDR297W, strain sur2, active compounds read low 0.991 | locus YDR318W, strain mcm21, active compounds read low 0.977 | locus YDR334W, strain swr1, active compounds read low 0.973 | locus YDR335W, strain msn5, active compounds read low 0.981 | locus YDR388W, active compounds read low 0.988 | locus YDR392W, strain spt3, active compounds read low 0.939 | locus YDR502C, strain sam2, active compounds read low 0.984 | locus YEL003W, strain gim4, active compounds read low 0.981 | locus YEL037C, strain rad23, active compounds read low 0.972 | locus YEL061C, strain CIN8 (second series), active compounds read low 0.97 | locus YEL061C, strain CIN8, active compounds read low 0.997 | locus YER015W, strain faa2, active compounds read low 0.993 | locus YER016W, strain bim1, active compounds read low 0.951 | locus YER110C, active compounds read low 0.943 | locus YER111C, strain swi4, active compounds read low 0.988 | locus YER155C, strain BEM2 (second series), active compounds read low 0.953 | locus YER155C, strain BEM2, active compounds read low 1 | locus YER167W, strain BCK2, active compounds read low 0.996 | locus YFR010W, strain ubp6, active compounds read low 0.967 | locus YGL078C, strain dbp3, active compounds read low 0.978 | locus YGL086W, strain mad1, active compounds read low 1.01 | locus YGL167C, strain pmr1, active compounds read low 0.989 | locus YGL173C, strain kem1, active compounds read low 0.97 | locus YGL227W, strain vid30, active compounds read low 0.987 | locus YGL240W, strain doc1, active compounds read low 0.973 | locus YGL248W, strain PDE1, active compounds read low 0.995 | locus YGL253W, strain hxk2, active compounds read low 0.972 | locus YGR078C, strain PAC10, active compounds read low 1.01 | locus YGR135W, strain pre9, active compounds read low 0.954 | locus YGR252W, strain gcn5, active compounds read low 0.987 | locus YHR013C, strain ard1, active compounds read low 0.975 | locus YHR027C, strain rpn1, active compounds read low 0.981 | locus YHR030C, strain SLT2, active compounds read low 1 and 1.02 | locus YHR079C, strain IRE1 (second series), active compounds read low 0.968 | locus YHR079C, strain IRE1, active compounds read low 1.08 | locus YHR094C, strain hxt1, active compounds read low 0.984 | locus YHR129C, strain ARP1, active compounds read low 1.01 | locus YHR142W, strain chs7, active compounds read low 0.992 | locus YHR200W, strain rpn10, active compounds read low 0.97 | locus YIL066C, strain RNR3, active compounds read low 1.01 | locus YIL073C, strain SPO22, active compounds read low 0.908 | locus YIL125W, strain kgd1, active compounds read low 0.992 | locus YIR030C, strain dcg1, active compounds read low 0.949 | locus YJL092W, strain hpr5, active compounds read low 0.998 | locus YJL095W, strain BCK1 (second series), active compounds read low 0.989 | locus YJL095W, strain BCK1, active compounds read low 0.982 and 1.02 | locus YJL115W, strain asf1, active compounds read low 0.979 | locus YJL129C, strain trk1, active compounds read low 0.994 | locus YJL134W, strain LCB3, active compounds read low 1 | locus YJL154C, strain vps35, active compounds read low 0.972 | locus YJL164C, strain tpk1, active compounds read low 0.998 | locus YJL166W, strain qcr8, active compounds read low 1.04 | locus YJL168C, strain set2, active compounds read low 0.98 | locus YJL187C, strain SWE1 (second series), active compounds read low 0.988 | locus YJL187C, strain SWE1, active compounds read low 0.981 | locus YJR043C, strain POL32, active compounds read low 1.06 | locus YJR066W, strain TOR1, active compounds read low 0.952 | locus YKL009W, strain mrt4, active compounds read low 0.979 | locus YKL068W, active compounds read low 0.982 | locus YKL085W, strain MDH1 (second series), active compounds read low 1.01 | locus YKL085W, strain MDH1, active compounds read low 1.01 | locus YKL160W, strain elf1, active compounds read low 1.06 | locus YKR001C, strain vps1, active compounds read low 0.975 | locus YKR026C, strain gcn3, active compounds read low 0.974 | locus YKR091W, strain srl3, active compounds read low 0.994 | locus YLL001W, strain dnm1, active compounds read low 1.03 | locus YLL026W, active compounds read low 0.987 | locus YLL041C, strain sdh2, active compounds read low 0.979 | locus YLR027C, strain aat2, active compounds read low 0.973 | locus YLR039C, strain RIC1, active compounds read low 1.01 | locus YLR058C, strain SHM2, active compounds read low 0.996 | locus YLR102C, strain apc9, active compounds read low 0.975 | locus YLR113W, strain HOG1, active compounds read low 1.06 | locus YLR221C, strain rsa3, active compounds read low 1.03 | locus YLR258W, strain gsy2, active compounds read low 0.985 | locus YLR262C, strain YPT6 (second series), active compounds read low 0.991 | locus YLR262C, strain YPT6, active compounds read low 0.939 | locus YLR268W, strain sec22, active compounds read low 0.966 | locus YLR320W, strain mms22, active compounds read low 1.04 | locus YLR330W, strain CHS5, active compounds read low 0.999 | locus YLR342W, strain FKS1 (second series), active compounds read low 1.08 | locus YLR342W, strain FKS1, active compounds read low 0.983 | locus YLR357W, strain rsc2, active compounds read low 0.989 | locus YLR370C, strain arc18, active compounds read low 0.981 | locus YLR371W, strain rom2, active compounds read low 0.963 | locus YLR384C, strain iki3, active compounds read low 0.98 | locus YLR418C, strain cdc73, active compounds read low 0.996 | locus YML016C, strain PPZ1, active compounds read low 1.01 | locus YML032C, strain rad52, active compounds read low 0.988 | locus YML120C, strain ndi1, active compounds read low 1.01 | locus YML124C, strain tub3, active compounds read low 0.988 | locus YMR058W, strain fet3, active compounds read low 0.981 | locus YMR078C, strain ctf18, active compounds read low 0.966 | locus YMR125W, strain sto1, active compounds read low 0.979 | locus YMR129W, active compounds read low 0.966 | locus YMR205C, strain PFK2, active compounds read low 1.04 | locus YMR223W, strain ubp8, active compounds read low 0.973 | locus YMR231W, strain pep5, active compounds read low 0.97 | locus YMR307W, strain GAS1, active compounds read low 1.05 | locus YNL067W, strain RPL9B, active compounds read low 0.97 | locus YNL071W, strain lat1, active compounds read low 0.975 | locus YNL128W, strain TEP1, active compounds read low 0.969 | locus YNL153C, strain GIM3, active compounds read low 1 | locus YNL183C, strain NPR1, active compounds read low 0.987 | locus YNL209W, strain ssb2, active compounds read low 0.995 | locus YNL233W, strain BNI4, active compounds read low 1.01 | locus YNL248C, strain rpa49, active compounds read low 0.978 | locus YNL250W, strain rad50, active compounds read low 0.974 | locus YNL271C, strain bni1, active compounds read low 0.973 | locus YNL298W, strain CLA4, active compounds read low 0.969 | locus YNL307C, strain MCK1, active compounds read low 0.983 | locus YNL322C, strain KRE1 (second series), active compounds read low 0.983 | locus YNL322C, strain KRE1, active compounds read low 0.998 | locus YNR049C, strain mso1, active compounds read low 0.988 | locus YNR052C, strain pop2, active compounds read low 0.969 | locus YOL006C, strain TOP1, active compounds read low 0.966 | locus YOL012C, strain htz1 0.82 | locus YOL147C, strain pex11, active compounds read low 0.974 | locus YOR001W, strain rrp6, active compounds read low 0.93 | locus YOR061W, strain CKA2, active compounds read low 1 | locus YOR069W, strain VPS5, active compounds read low 1.01 | locus YOR070C, strain gyp1, active compounds read low 0.989 | locus YOR080W, strain dia2, active compounds read low 0.984 | locus YOR083W, strain WHI5, active compounds read low 1.07 | locus YOR106W, strain vam3, active compounds read low 1.02 | locus YOR136W, strain idh2, active compounds read low 0.976 | locus YOR144C, strain elg1, active compounds read low 0.98 | locus YOR184W, strain ser1, active compounds read low 0.957 | locus YOR231W, strain MKK1, active compounds read low 1.03 | locus YOR265W, strain rbl2, active compounds read low 0.986 | locus YOR270C, strain vph1, active compounds read low 0.982 | locus YOR290C, strain snf2, active compounds read low 0.954 | locus YOR316C, strain cot1, active compounds read low 0.959 | locus YPL051W, strain arl3, active compounds read low 0.991 | locus YPL055C, strain LGE1, active compounds read low 1.01 | locus YPL078C, strain atp4, active compounds read low 1.03 | locus YPL106C, strain sse1, active compounds read low 1 | locus YPL240C, strain hsp82, active compounds read low 0.97 | locus YPL241C, strain CIN2, active compounds read low 1 | locus YPL256C, strain CLN2, active compounds read low 1.02 | locus YPR119W, strain clb2, active compounds read low 0.967 | locus YPR141C, strain kar3, active compounds read low 0.95 | locus YPR163C, strain tif3, active compounds read low 0.98 | locus YPR167C, strain met16, active compounds read low 0.968 | strain wtn01, active compounds read low 0.997
